From PubChem BioAssay AID1159580 (chemical genetic matrix, 2015)
Among all 5,500 compounds or so, about 2,000 (36%) were called active. Roughly 18% stayed inconclusive and do not appear here. Cut-off read from the data, not from the text of the source: active = normalized growth mostly below about 0.91 (no sharp cut-off); inconclusive = no clear call, values can overlap the other calls; inactive = mostly above about 0.92. This is one part of the list.

Experiment: chemical genetic growth profiling, strain panel (AID 1159580);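 note: tested at 20 µM; growth read once vehicle control cultures reached saturation at 30 °C; 1 = growth at the plate median or of vehicle wells; lower values mean less growth of the strain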
Settings: S. cerevisiae deletion strains, growth OD

Measured: normalized growth

C=C[C@@]1(C)CC(=O)[C@@]2(O)[C@](C)(O1)[C@@H](O)[C@@H](O)C1C(C)(C)CC[C@H](O)[C@@]12C (stereo partly drawn)
inactive: locus YHR030C, strain SLT2, stronger effect = lower value 0.962 | locus YHR079C, strain IRE1, stronger effect = lower value 0.971 | locus YJL095W, strain BCK1, stronger effect = lower value 0.989 | locus YJR066W, strain TOR1, stronger effect = lower value 0.957 | locus YLR113W, strain HOG1, stronger effect = lower value 0.992 | locus YNL183C, strain NPR1, stronger effect = lower value 0.995 | locus YOR231W, strain MKK1, stronger effect = lower value 0.992 | locus YPL256C, strain CLN2, stronger effect = lower value 0.976
